The source of these data is PubChem BioAssay (NCATS).

SMILES strings stand for the structures. “And” between values parts separate entries of the source, which are not always exact repeats. Equal entries are not always repeated. Inconclusive results are not listed. The source made the active and inactive calls. Calls follow the shape of the dose curve; as a rule, active = well fitted cell-killing curve with a large enough effect; inconclusive = small, poorly fitted or top-dose-only effect, or effect the other way; inactive = no such curve, though single readings can be large or run the other way.
Potency is read from the fitted curve at half-maximal effect.

The first test can be described thus: Viability qHTS for spleen associated tyrosine kinase inhibitor (SYKi) naive MV4-11 cells (AID 1963823). Also: nearly all actives have a fitted effect of over 40% in size. As to conditions: MV4-11 AML viability, CellTiter-Glo luminescence, 72 h; series mostly up to 45 µM; viability (% of control): at the top concentration. An outline of the steps:
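In this viability screen, compounds acted on SYK inhibitor naive MV4-11 cells for three days (72 hr, 37 C). Remaining viable cells were measured by CellTiter-Glo luminescence following a 10 min room-temperature development.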
On to `C#C[C@]1(O)CC[C@H]2[C@@H]3[C@H](C)CC4=C(CCC(=O)C4)[C@H]3CC[C@@]21C`, for which the “viability (% of control)” value is 64.2% (inactive). The same measure, in the same setting: in the case of `Nc1ccc(O)c([N+](=O)[O-])c1` it was 72.9% [at 91.9 µM] (inactive); in that of `CC1(C)S[C@H]2[C@H](NC(=O)[C@@H](N)c3ccc(O)cc3)C(=O)N2[C@H]1C(=O)O`, 68.6% (inactive); in that of `NS(=O)(=O)c1cc2c(cc1Cl)NC(CC1CCCC1)NS2(=O)=O` (configuration not stated), 93.9% (inactive). Still for that read-out and setting: the result for `Cc1cccc(C)c1NC(=O)c1ccc(N)cc1` reads 88.1% (inactive); that for `O=C(O)CNC(=O)c1nc(Cl)c2ccccc2c1O`, 63.8% (inactive).

On to `C=C[C@H]1CN2CC[C@H]1C[C@@H]2[C@@H](O)c1ccnc2ccc(OC)cc12`, for which the “viability (% of control)” value is 74.7% (inactive). The same measure, in the same setting: in the case of `CCCCCN(CCCCC)C(=O)C(CCC(=O)O)NC(=O)c1ccc(Cl)c(Cl)c1` (configuration not stated) it was 51.6% (inactive). Regarding `CC(C)N(CCCNC(=O)Nc1ccc(C(C)(C)C)cc1)C[C@H]1O[C@@H](n2cc(Br)c3c(N)ncnc32)[C@H](O)[C@@H]1O`, the Potency was 4.68 µM (active). The same measure, in the same setting: in the case of `Cc1[nH]c2ccccc2c1CCNCc1ccc(/C=C/C(=O)NO)cc1` it was 0.0295 µM (active). Consider `Oc1ccccc1`, for which the “viability (% of control)” value is 77.8% (inactive). On the same count and under the same terms, the result for `Nc1c(NC/C=C\COc2cc(CN3CCCCC3)ccn2)c(=O)c1=O` reads 95.2% [at 17.3 µM] (inactive); that for `CC(C)NCC(O)COc1cccc2[nH]ccc12` (configuration not stated), 78.2% (inactive); that for `c1ccc2sc(SSc3nc4ccccc4s3)nc2c1`, 96.6% [at 17.3 µM] (inactive). On the same count and under the same terms, the result for `O=C(O)CCCC[C@@H]1SC[C@@H]2NC(=O)N[C@@H]21` reads 93.4% (inactive); that for `COc1ccc(-c2cc(=O)c3c(O)cc(O[C@@H]4O[C@H](CO[C@@H]5O[C@@H](C)[C@H](O)[C@@H](O)[C@H]5O)[C@@H](O)[C@H](O)[C@H]4O)cc3o2)cc1O`, 72.6% (inactive). Still for that read-out and setting: the result for `CCC(C)(CN(C)C)OC(=O)c1ccccc1` (configuration not stated) reads 82.5% (inactive); that for `CCN(CC)CCOC(=O)C(c1ccccc1)C1CCCCC1` (configuration not stated), 1.64% (inactive).

For the compound `CCCCCCCCCCCCCCCCOCCCOP(=O)(O)COC(CO)Cn1ccc(N)nc1=O` (configuration not stated), the Potency was 2.59 µM (active). For `CC(=O)Nc1ccc(O)cc1`, the “viability (% of control)” value was 73.3% (inactive). Same read-out and setting: the result for `CCCN1CCCC[C@H]1C(=O)Nc1c(C)cccc1C` reads 74.8% (inactive); that for `CC(=O)N[C@H]1CSSC[C@@H](C(N)=O)NC(=O)[C@H](C(C)C)NC(=O)[C@H](C)NC(=O)[C@H](Cc2cnc[nH]2)NC1=O`, 83.7% (inactive); that for `CCCCOc1cc(C(=O)OCCN(CC)CC)ccc1N`, 69.8% (inactive).

On to `C[C@H]1NCc2cc(-c3ccc4c(=O)c(C(=O)O)cn(C5CC5)c4c3OC(F)F)ccc21`, for which the “viability (% of control)” value was 87.5% [at 17.3 µM] (inactive).

Consider `C=CC(=O)N1CCC[C@H](n2c(=O)n(-c3ccc(Oc4ccccc4)cc3)c3c(N)ncnc32)C1`, for which the Potency was 1.05 µM (active). In the case of `O=C([O-])C[O-].[Pt+2]`, the “viability (% of control)” value was 92.9% (inactive).

`NC12CC3CC(CC(C3)C1)C2`: the Potency entry was “inactive”.

The next test is described as follows: Viability qHTS for spleen associated tyrosine kinase inhibitor (SYKi) drug resistant MV4-11 cells (AID 1963824). Also: nearly all actives have a fitted effect of over 35% in size. As to conditions: SYKi-resistant MV4-11 viability, CellTiter-Glo, 72 h; series mostly up to 45 µM; viability, % of control: at the top concentration. In a few lines: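 CellTiter-Glo luminescence, read 10 min after reagent addition, reports viability after a 72 hr compound exposure. Cells are an MV4-11 line made resistant to SYK inhibition, seeded at 500 per well onto compound-containing plates.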
For the compound `Cc1[nH]c(/C=C2\C(=O)Nc3ccc(S(=O)(=O)N(C)c4cccc(Cl)c4)cc32)c(C)c1C(=O)N1CCN(C)CC1`, the Potency is 1.46 µM (active) and 2.09 µM (active). Consider `C[C@@H]1N=C(N)NC(N(C)C)=N1`, for which the Potency entry was “inactive”. With `O=S(=O)(O)c1cc(I)c(O)c2ncccc12`, the “viability, % of control” value was 79.4% (inactive). For the compound `C=CC(=O)N1CCC[C@@H](n2nc(-c3ccc(Oc4ccccc4)cc3)c3c(N)ncnc32)C1`, the Potency is 1.3 µM (active) and 1.18 µM (active). Same read-out and setting: the result for `COc1cccc2c1C(=O)c1c(O)c3c(c(O)c1C2=O)C[C@@](O)(C(=O)CO)C[C@@H]3O[C@H]1C[C@H](N)[C@H](O[C@@H]2CCCCO2)[C@H](C)O1` reads 3.35 µM (active). The same measure, in the same setting: in the case of `COc1ccc2c(c1)[C@]1(C[C@H]1c1ccc3c(/C=C/c4ccc(CN5C[C@@H](C)O[C@@H](C)C5)cc4)n[nH]c3c1)C(=O)N2` it was 0.332 µM (active); in that of `CCN1C(=O)CNc2ncc(-c3ccc(-c4ncn[nH]4)nc3C)nc21`, 0.742 µM (active). Take `Nc1ncnc2c1ncn2[C@@H]1O[C@H](CO)C[C@H]1O`: the “viability, % of control” value is 94.2% (inactive).

As to `CO[C@@]1(NC(=O)C(C(=O)O)c2ccc(O)cc2)C(=O)N2C(C(=O)O)=C(CSc3nnnn3C)CO[C@@H]21` (some centres not stated), the “viability, % of control” value was 57.5% (inactive).

On to `NS(=O)(=O)c1cc2c(cc1C(F)(F)F)NCNS2(=O)=O`, for which the “viability, % of control” value was 68% (inactive). The same measure, in the same setting: in the case of `CC1=C(C(=O)O)N2C(=O)[C@@H](NC(=O)[C@H](N)c3ccc(O)cc3)[C@H]2SC1` it was 66.9% (inactive).

`Nc1ccc(C(=O)OCC(O)CO)cc1` (configuration not stated): the “viability, % of control” value is 79.8% (inactive).

Take `NCCCC[C@H](N[C@@H](CCc1ccccc1)C(=O)O)C(=O)N1CCC[C@H]1C(=O)O`: the “viability, % of control” value is 88.3% (inactive). For the compound `C#C[C@]1(O)CC[C@H]2[C@@H]3[C@H](C)CC4=C(CCC(=O)C4)[C@H]3CC[C@@]21C`, the Potency was 18.6 µM (active).

As for `Nc1ccc(O)c([N+](=O)[O-])c1`, the Potency is 0.0611 µM (active). On to `CC1(C)S[C@H]2[C@H](NC(=O)[C@@H](N)c3ccc(O)cc3)C(=O)N2[C@H]1C(=O)O`, for which the “viability, % of control” value was 89.7% (inactive). Still for that read-out and setting: in the case of `NS(=O)(=O)c1cc2c(cc1Cl)NC(CC1CCCC1)NS2(=O)=O` (configuration not stated) it was 121% (inactive). For `Cc1cccc(C)c1NC(=O)c1ccc(N)cc1`, the “viability, % of control” value was 91.2% (inactive). Same read-out and setting: the result for `O=C(O)CNC(=O)c1nc(Cl)c2ccccc2c1O` reads 75.6% (inactive); that for `C=C[C@H]1CN2CC[C@H]1C[C@@H]2[C@@H](O)c1ccnc2ccc(OC)cc12`, 84.2% (inactive). `CCCCCN(CCCCC)C(=O)C(CCC(=O)O)NC(=O)c1ccc(Cl)c(Cl)c1` (configuration not stated): the “viability, % of control” value is 56.4% (inactive). `CC(C)N(CCCNC(=O)Nc1ccc(C(C)(C)C)cc1)C[C@H]1O[C@@H](n2cc(Br)c3c(N)ncnc32)[C@H](O)[C@@H]1O`: the Potency is 18.4 µM (active) and 7.42 µM (active). On the same count and under the same terms, the result for `Cc1[nH]c2ccccc2c1CCNCc1ccc(/C=C/C(=O)NO)cc1` reads 0.0263 µM (active). Regarding `Oc1ccccc1`, the “viability, % of control” value was 80.1% (inactive). Still for that read-out and setting: the result for `Nc1c(NC/C=C\COc2cc(CN3CCCCC3)ccn2)c(=O)c1=O` reads 87.5% [at 17.3 µM] (inactive); that for `CC(C)NCC(O)COc1cccc2[nH]ccc12` (configuration not stated), 90.6% (inactive).

Regarding `c1ccc2sc(SSc3nc4ccccc4s3)nc2c1`, the “viability, % of control” value was 84.5% [at 17.3 µM] (inactive). Regarding `O=C(O)CCCC[C@@H]1SC[C@@H]2NC(=O)N[C@@H]21`, the “viability, % of control” value was 103% (inactive). As to `COc1ccc(-c2cc(=O)c3c(O)cc(O[C@@H]4O[C@H](CO[C@@H]5O[C@@H](C)[C@H](O)[C@@H](O)[C@H]5O)[C@@H](O)[C@H](O)[C@H]4O)cc3o2)cc1O`, the Potency result was “inactive”.

In the case of `CCC(C)(CN(C)C)OC(=O)c1ccccc1` (configuration not stated), the “viability, % of control” value was 95.3% (inactive). The same measure, in the same setting: the result for `CCN(CC)CCOC(=O)C(c1ccccc1)C1CCCCC1` (configuration not stated) reads 1.52% (inactive). On to `CCCCCCCCCCCCCCCCOCCCOP(=O)(O)COC(CO)Cn1ccc(N)nc1=O` (configuration not stated), for which the Potency was 3.26 µM (active). As to `CC(=O)Nc1ccc(O)cc1`, the “viability, % of control” value was 83.6% (inactive). The same measure, in the same setting: the result for `CCCN1CCCC[C@H]1C(=O)Nc1c(C)cccc1C` reads 81.6% (inactive); that for `CC(=O)N[C@H]1CSSC[C@@H](C(N)=O)NC(=O)[C@H](C(C)C)NC(=O)[C@H](C)NC(=O)[C@H](Cc2cnc[nH]2)NC1=O`, 97.1% (inactive). Same read-out and setting: the result for `CCCCOc1cc(C(=O)OCCN(CC)CC)ccc1N` reads 78.3% (inactive); that for `C[C@H]1NCc2cc(-c3ccc4c(=O)c(C(=O)O)cn(C5CC5)c4c3OC(F)F)ccc21`, 93.6% [at 17.3 µM] (inactive). With `C=CC(=O)N1CCC[C@H](n2c(=O)n(-c3ccc(Oc4ccccc4)cc3)c3c(N)ncnc32)C1`, the Potency was 1.66 µM (active).

Turning to `O=C([O-])C[O-].[Pt+2]`, the “viability, % of control” value is 98.5% (inactive). Regarding `NC12CC3CC(CC(C3)C1)C2`, the Potency result was “inactive”.
